# Source: paper PMC11062922 (Nature Chemical Biology, 2023)
# Read-outs that look alike come from different tables or passages of the source.
# Columns and labels:
# Design in all cases: species or system human, MV4-11 + K-562 + COLO205 + SK-N-BE2 + OVCAR-8
# ACVR1 = settings: read-out: apparent Kd, compound concentrations: 100 nM and 1000 nM (sheet 'Samples'), n = 1
# DDR2 = settings: read-out: apparent Kd; compound concentrations: 100 nM and 1000 nM (sheet 'Samples'), CATDS: 0.13771295119314; n = 1
# PDGFRB = settings: read-out: apparent Kd; compound concentrations: 100 nM and 1000 nM (sheet 'Samples'), CATDS: 0.14028775258346299; n = 1
# PIK3CD = settings: read-out: apparent Kd, n = 1
# RIPK2 = settings: read-out: apparent Kd, n = 1
# ACVR1B = settings: read-out: apparent Kd; compound concentrations:100 nM and 1000 nM (sheet 'Samples'); n = 1
# DJA1 = tested on: T1, DJA1; settings: read-out: apparent Kd; compound concentrations:100 nM and 1000 nM (sheet 'Samples'); n = 1
# T1 construct: gene DNAJA1
# FYN = settings: read-out: apparent Kd; compound concentrations:100 nM and 1000 nM (sheet 'Samples'); n = 1
# PIK3CA = settings: read-out: apparent Kd; compound concentrations:100 nM and 1000 nM (sheet 'Samples'); n = 1
# STK16 = settings: read-out: apparent Kd; compound concentrations:100 nM and 1000 nM (sheet 'Samples'); n = 1
# NQO2 = settings: read-out: apparent Kd; compound concentrations:100 nM and 1000 nM (sheet 'Samples'); n = 1
# TESK2 = settings: read-out: apparent Kd; compound concentrations:100 nM and 1000 nM (sheet 'Samples'); n = 1
# TGFBR1 = settings: read-out: apparent Kd; compound concentrations:100 nM and 1000 nM (sheet 'Samples'); n = 1
# TGFBR2 = settings: read-out: apparent Kd, n = 1
# DAPK3 = settings: read-out: apparent Kd; compound concentrations:100 nM and 1000 nM (sheet 'Samples'); n = 1
# PIK3CG = settings: read-out: apparent Kd; compound concentrations:100 nM and 1000 nM (sheet 'Samples'); n = 1
# PKN3 = settings: read-out: apparent Kd; compound concentrations:100 nM and 1000 nM (sheet 'Samples'); n = 1
# PRKD2 = settings: read-out: apparent Kd; compound concentrations:100 nM and 1000 nM (sheet 'Samples'); n = 1
# PRKD3 = settings: read-out: apparent Kd; compound concentrations:100 nM and 1000 nM (sheet 'Samples'); n = 1
# ACVR2B = settings: read-out: apparent Kd; compound concentrations:100 nM and 1000 nM (sheet 'Samples'); n = 1
# MAP3K1 = settings: read-out: apparent Kd; compound concentrations:100 nM and 1000 nM (sheet 'Samples'); n = 1
# SLK = settings: read-out: apparent Kd; compound concentrations:100 nM and 1000 nM (sheet 'Samples'); n = 1
# STK10 = settings: read-out: apparent Kd; compound concentrations:100 nM and 1000 nM (sheet 'Samples'); n = 1
# ATM = settings: read-out: apparent Kd; compound concentrations: 100 nM and 1000 nM (sheet 'Samples'), CATDS: 0.20840274799776901; n = 1
# CDC42BPG = settings: read-out: apparent Kd; compound concentrations: 100 nM and 1000 nM (sheet 'Samples'), CATDS: 7.2395541627420706E-2; n = 1
# CLK1 = settings: read-out: apparent Kd; compound concentrations: 100 nM and 1000 nM (sheet 'Samples'), CATDS: 0.111342996670081; n = 1
# CLK2 = settings: read-out: apparent Kd; compound concentrations: 100 nM and 1000 nM (sheet 'Samples'), CATDS: 0.14537230764377601; n = 1
# CLK4 = settings: read-out: apparent Kd; compound concentrations: 100 nM and 1000 nM (sheet 'Samples'), CATDS: 9.3990878908875697E-2; n = 1
# DDX3X;DDX3Y = settings: read-out: apparent Kd; compound concentrations: 100 nM and 1000 nM (sheet 'Samples'), CATDS: 7.1763596621612302E-2; n = 1
# FLT3 = settings: read-out: apparent Kd; compound concentrations: 100 nM and 1000 nM (sheet 'Samples'), CATDS: 0.113809183908987; n = 1
# RIPK3 = settings: read-out: apparent Kd; compound concentrations: 100 nM and 1000 nM (sheet 'Samples'), CATDS: 7.33471794094432E-2; n = 1
# [1] = compound concentrations:100 nM and 1000 nM (sheet 'Samples')
smiles,measurement,setting,value
COC(=O)c1cncc(/C=C/c2c(C)cc(O)cc2C)c1 [GW406731X],potency estimated from few doses,ACVR1; CATDS: 0.26070115141914502,403 nM
same,potency estimated from few doses,DDR2,2520 nM
same,potency estimated from few doses,PDGFRB,2330 nM
same,potency estimated from few doses,"PIK3CD; compound concentrations: 100 nM and 1000 nM (sheet 'Samples'), CATDS: 0.471997589985167",143 nM
same,potency estimated from few doses,"RIPK2; compound concentrations: 100 nM and 1000 nM (sheet 'Samples'), CATDS: 0.21478363135213999",621 nM
Clc1cccc(-c2nc(Nc3ccncc3)c3ccccc3n2)c1 [GW873004X],potency estimated from few doses,ACVR1B,843 nM
same,potency estimated from few doses,DJA1,2180 nM
same,potency estimated from few doses,FYN,937 nM
same,potency estimated from few doses,PIK3CA,222 nM
same,potency estimated from few doses,PIK3CD; [1],106 nM
same,potency estimated from few doses,STK16,1400 nM
Cl.c1ccc(-c2n[nH]cc2-c2ccnc(-c3ccc(CN4CCOCC4)cc3)c2)nc1 [GW776245A],potency estimated from few doses,ACVR1B,335 nM
same,potency estimated from few doses,NQO2,243 nM
same,potency estimated from few doses,RIPK2; [1],1080 nM
same,potency estimated from few doses,TESK2,1580 nM
same,potency estimated from few doses,TGFBR1,51.8 nM
same,potency estimated from few doses,TGFBR2; [1],1230 nM
O=C(c1ccc(-c2cc(-c3c[nH]nc3-c3ccccn3)ccn2)cc1)N1CCOCC1 [GW812171X],potency estimated from few doses,ACVR1B,119 nM
same,potency estimated from few doses,TGFBR1,67.6 nM
Cc1csc(-c2nc(Nc3ccncc3)c3ccccc3n2)n1 [GW869640X],potency estimated from few doses,ACVR1B,17.6 nM
same,potency estimated from few doses,DAPK3,1290 nM
same,potency estimated from few doses,PIK3CG,1460 nM
same,potency estimated from few doses,PKN3,939 nM
same,potency estimated from few doses,PRKD2,191 nM
same,potency estimated from few doses,PRKD3,504 nM
same,potency estimated from few doses,TGFBR2; [1],750 nM
C[C@@H](Oc1cc(-n2cnc3cc(-c4ccnc(N5CCN(C)CC5)c4)ccc32)sc1C(N)=O)c1ccccc1Cl [GSK641502A],potency estimated from few doses,ACVR2B,732 nM
same,potency estimated from few doses,MAP3K1,603 nM
same,potency estimated from few doses,SLK,1940 nM
same,potency estimated from few doses,STK10,1120 nM
COc1ccc2nc(-c3cccc(C)n3)nc(Nc3ccncc3)c2c1 [GSK204919_KCGS],potency estimated from few doses,ACVR1B,61.3 nM
same,potency estimated from few doses,PKN3,647 nM
same,potency estimated from few doses,PRKD2,12.6 nM
same,potency estimated from few doses,PRKD3,8.21 nM
COc1ccc2cc(-c3c(-c4ccncc4)nc(-c4ccc(S(C)=O)cc4C)n3C)ccc2c1 (centres unmarked) [SB-630812],potency estimated from few doses,ACVR1B,288 nM
same,potency estimated from few doses,SLK,2250 nM
same,potency estimated from few doses,STK10,1990 nM
CCS(=O)(=O)c1ccc(OC)c(Nc2ncc(-c3cccc(C(C)=O)c3)o2)c1 [GW621431X],potency estimated from few doses,ACVR1; CATDS: 9.7395071504851799E-2,882 nM
same,potency estimated from few doses,ATM,232 nM
same,potency estimated from few doses,CDC42BPG,2020 nM
same,potency estimated from few doses,CLK1,661 nM
same,potency estimated from few doses,CLK2,405 nM
same,potency estimated from few doses,CLK4,958 nM
same,potency estimated from few doses,DDX3X;DDX3Y,2090 nM
same,potency estimated from few doses,FLT3,633 nM
same,potency estimated from few doses,RIPK3,1930 nM
same,potency estimated from few doses,"TGFBR2; compound concentrations: 100 nM and 1000 nM (sheet 'Samples'), CATDS: 0.12096887154144",562 nM
